From PubChem
In the library only some 17% were active in any assay of this set; here they are far more common.
HT1080NT lethal = kills 2HG-producing HT-1080-NT fibrosarcoma cells | AID 686970 | HT-1080-NT fibrosarcoma viability, CellTiter-Glo ATP luminescence, 48 h | Potency, µM (series often up to 46.1 µM), most hits filed as cytotoxic | 1.6% of 360,000 active;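 further: NT is the 2HG producing partner of a matched IDH1 knockdown line; nearly all actives have a fitted effect of over 55% in size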
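A 48-hour cytotoxicity screen used HT-1080-NT cells plated 2 hours before compound delivery. ATP-based CellTiter-Glo luminescence measured viability, normalized to DMSO and no-cell controls.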
HT1080 IDH1KD tx = HT-1080 IDH1 knockdown cell toxicity (counter line); AID 686971; HT-1080 IDH1 knockdown viability, ATP luminescence, 48 h; Potency, µM (highest dose often 46.1 µM), usual class: cytotoxic; 2% of 360,000 active
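% activity derives from luminescence (CellTiter-Glo), normalised to DMSO and no-cell wells. HT-1080-IDH1KD cells, 750/well, had 48 h compound exposure at 37 °C.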
TDP1 cell CPT = growth inhibition of DT40 Tdp1-/-;hTDP1 cells with camptothecin (screen for TDP1 inhibitors) | AID 686979 | chicken DT40 Tdp1-/-;hTDP1 cells + 20 nM CPT, ATP luminescence, 48 h | 12% of 420,000 active | Potency, µM (highest dose often 46.2 µM), actives largely listed as inhibitors; further: nearly all actives have a fitted effect of over 55% in size
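Cell growth measured by CellTiter-Glo luminescence after a minimum 48 h, 37 C compound exposure with 20 nM CPT in Tdp1-knockout DT40 cells stably expressing hTDP1, seeded 400/well; qHTS titration format.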
HepG2 viability = kills HepG2 cells in TGF-b inhibitor counter-screen | HepG2 CAGA-GFP viability, ATP luminescence, 18 h | AID 588856 | Potency, µM (doses to about 46.1 µM), hits mostly cytotoxic | 0.76% of 410,000 active
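CellTiter-Glo luminescence gave cytotoxicity after 18 hours at 37 degrees C. The cells were HepG2 CAGA-GFP in 1% FBS DMEM, stimulated with 500 pg/mL TGF-beta after compound addition. %Activity was normalised to no-cell wells (complete cell-killing) and DMSO (no toxicity), and curves were fitted and classified.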
TGFb inhibitor = inhibitors of TGF-b signaling; HepG2 CAGA-GFP TGF-b/SMAD3 reporter, GFP fluorescence, 18 h; TGF-beta stimulated, 500 pg/mL final; Potency, µM (series often up to 46.1 µM), hits mostly inhibitors; 1.2% of 410,000 active; further: nearly all actives have a fitted effect of over 65% in size
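TGF-beta reporter screen: HEPG2 CAGA-GFP, 1% FBS, 500 pg/mL TGF-beta final, 18 h; per-cell GFP summed per well; curves fitted and categorized by class.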
TDP1 cell noCPT = qHTS for Inhibitors of human tyrosyl-DNA phosphodiesterase 1 (TDP1): qHTS in cells in absence of CPT | DT40 Tdp1-/- hTDP1 cells, no CPT, ATP luminescence, 48 h | Potency, µM (series often up to 46.2 µM), most hits filed as inhibitors | 15% of 420,000 active | AID 686978, 2013; further: nearly all actives have a fitted effect of over 55% in size
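Growth of hTDP1-complemented DT40 Tdp1-knockout cells is measured by ATP luminescence after at least 48 hr compound exposure at 37 °C, with DMSO substituting for the 20 nM CPT used in the parallel screen.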
Large screens that a line does not name were inactive. The call rests on the fitted dose curve; in most records, active means well fitted curve in the direction sought with a large enough effect; inconclusive means small, poorly fitted or top-dose-only effect, or another doubt; inactive means no such curve, though single readings can be large; an effect the other way counts as inactive or inconclusive.

O=C(c1cc(C(F)(F)F)cc(C(F)(F)F)c1)N1CCC2(CC1)CN(c1ccccc1)C2	TDP1 cell CPT inconclusive, TDP1 cell noCPT 13µM (no result: HT1080NT lethal, HT1080 IDH1KD tx, HepG2 viability, TGFb inhibitor)
CC(C)CCn1nnnc1C(c1ccccc1)N1CCN(C)CC1 (stereo not drawn)	none
CCOc1[nH]n(-c2ccccc2)c(=O)c1C=Nc1ccc(C)cc1	TDP1 cell CPT inconclusive
CCn1cc([N+](=O)[O-])c(C(=O)N2N=C(c3ccc4ccccc4c3)CC2c2cc(Br)ccc2O)n1 (stereo not drawn)	HT1080NT lethal 21µM, HT1080 IDH1KD tx inconclusive, TDP1 cell CPT inconclusive, TGFb inhibitor 20µM, TDP1 cell noCPT 6.5µM
COc1ccc(CCNC(=O)CCn2c(=O)c3cccn3c3ccc(F)cc32)cc1OC	TDP1 cell CPT inconclusive, TDP1 cell noCPT 16µM (no result: HT1080NT lethal, HT1080 IDH1KD tx)
Cc1cc(-c2nnc3n2N=C(c2ccccc2)CS3)n[nH]1	none
COC(=O)c1sccc1S(=O)(=O)N(CC(=O)NCc1ccc(F)cc1)c1ccc(Cl)cc1	TDP1 cell CPT inconclusive, TGFb inhibitor inconclusive, TDP1 cell noCPT inconclusive (no result: HT1080NT lethal, HT1080 IDH1KD tx)
C/C(=N\NC(=O)c1cc(Br)ccc1O)c1ccccn1	HT1080NT lethal inconclusive, HT1080 IDH1KD tx inconclusive, TDP1 cell CPT 3.3µM, TGFb inhibitor inconclusive, TDP1 cell noCPT 3.7µM
O=C(c1ccc(Cl)cc1)C1CCCN(C(=O)/C=C/c2ccccn2)C1 (stereo not drawn)	TDP1 cell CPT 23.1µM, TDP1 cell noCPT 20.6µM
CC(=O)/C=C1\OCc2cc(OCc3ccccc3)ccc21	TDP1 cell CPT inconclusive, TDP1 cell noCPT inconclusive (no result: HepG2 viability, TGFb inhibitor)
CCOC(=O)/C=C/C(=O)Nc1ccc(-c2nnc3n2CCCCC3)cc1	none
CCCN(CC1CC1)c1nc(N)c2c(N)nc(OC)cc2c1C#N	TDP1 cell CPT 16.4µM, TDP1 cell noCPT 23.1µM
CC(Oc1ccccc1F)C(=O)NNC(=O)CCNC(=O)c1ccccc1Cl (stereo not drawn)	none
CCc1nnc(SCc2nc(-c3cccc(Cl)c3)oc2C)c2cc3sc(C)cc3n12	TGFb inhibitor inconclusive, TDP1 cell noCPT inconclusive (no result: HT1080NT lethal, HT1080 IDH1KD tx)
C#CC[N+](CC)(CC)CC#Cc1ccccc1	TDP1 cell CPT inconclusive, TDP1 cell noCPT 18.4µM
COc1ccc(C(c2sc3nc(C)nn3c2O)N2CCc3ccccc3C2)cc1 (stereo not drawn)	none
O=C(O)/C=C/c1ccc2noc(-c3ccccc3)c2c1	TDP1 cell CPT 15µM, TDP1 cell noCPT inconclusive
O=C1CCCC2=C1C(c1ccc3c(c1)OCO3)c1c([nH]n(-c3ccccc3)c1=O)N2 (stereo not drawn)	TDP1 cell noCPT 13µM
O=C(NCc1cccnc1)C(=O)NCC(c1ccco1)N1CCN(c2ccc(F)cc2)CC1 (stereo not drawn)	TDP1 cell CPT 23µM, TDP1 cell noCPT 16µM
COC(=O)c1ccc(C2c3c(-c4ccccc4O)n[nH]c3C(=O)N2Cc2ccncc2)cc1 (stereo not drawn)	TDP1 cell CPT 18.4µM, TDP1 cell noCPT inconclusive (no result: HT1080NT lethal, HT1080 IDH1KD tx)
Cc1ccc(S(=O)(=O)N2CCC(C(=O)N3CCc4ccccc43)CC2)cc1	TDP1 cell CPT inconclusive, TDP1 cell noCPT inconclusive
Cc1ccc(NC(=O)c2cc(S(=O)(=O)N3CCCCCC3)ccc2F)cc1F	TDP1 cell CPT 8.2µM, TDP1 cell noCPT inconclusive (no result: HT1080NT lethal, HT1080 IDH1KD tx)
Cc1sc2ncnc(N3CCN(S(=O)(=O)c4ccc(C(C)(C)C)cc4)CC3)c2c1C	TDP1 cell CPT 9.2µM, TDP1 cell noCPT 3.3µM
COc1cc(SC)ccc1C(=O)Nc1ccc(Br)cn1	TDP1 cell CPT inconclusive, TDP1 cell noCPT 13µM
